Measured values taken from PubChem BioAssay.
Where “and” joins values, the source holds several entries; their conditions need not be identical. Equal values may be shown once. Records with an inconclusive call do not appear. Calls of active or inactive are those of the source.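 The calls were made as follows, unless noted: active = normalized viability below 100% at a tested concentration; inactive = the rest.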

Legend:
[1] = liver-stage malaria parasite load reduction – cell-based, known kinase inhibitor set, luminescence, hepatoma host viability (AID 624392; call rule not given here;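 also: infected cells incubated roughly two days before readout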); conditions: Plasmodium liver stage in hepatoma cells, luciferase luminescence, concentration not given here; liver cell % of control: measured here: host liver cell viability; parasite % of control: stronger effect = lower value
[2] = altered dexamethasone sensitivity, NF-kB reporter, cell-based, luciferase, IL-1B stimulus (AID 624486; call rule not given here;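 as to percent of negative control (+Dex): 100% = mean signal of vehicle control wells on the plate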); conditions: IL-1B + dexamethasone, luminescence; percent of negative control (+Dex): actives lie on both sides, concentration not given here; z-score: measured here: IL-1B alone, no Dex
[3] = C. elegans survival during P. aeruginosa infection – whole organism (AID 651566; call rule not given here;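 also: tested at 14 µM; sign flipped so higher z means a lower ratio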); conditions: C. elegans killed by P. aeruginosa, survival ratio
[4] = pro-inflammatory signaling induction in mouse macrophages – cell-based, murine, luminescence (AID 652131; call rule not given here); conditions: murine macrophage pro-inflammatory reporter, stronger effect = higher value
[5] = molecular target: Cellular tumor antigen p53 (Homo sapiens) (UniProt P04637); experiment: GFP-p53 level modulators in HPV16+ cells – imaging, known kinase inhibitor set, EGFP/DsRed ratio (AID 1053116; call rule not given here;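 also: cells exposed to compounds for 24 h at 37 °C before reading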); conditions: GFP-p53 stability, stronger effect = higher value; EGFP object count: measured here: GFP-p53 positive objects count
[6] = inducers of IRF3 signaling, differentiated THP-1 – cell-based, PMA-stimulated THP-1, luminescence (AID 1053176; call rule not given here); conditions: PMA-differentiated THP-1, IRF3 reporter luminescence; stronger effect = higher value
[7] = viability loss with induced miR-34 in A549 – imaging, A549 dox-inducible miR-34, nuclei and caspase counts, primary screen (AID 1347080;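 active = compounds whose cell count with miR-34 switched on is under 0.7 times the count with it off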); conditions: A549 miR-34 inducible, Hoechst nuclei count, 48 h
[8] = MELAS cybrid and Rieske KO viability enhancers – cell-based, MELAS cybrids, Rieske KO mouse fibroblasts, CellTiter-Glo, primary screen (AID 1508586;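 active = mean z-score across replicates of 1.96 or higher in either the MELAS or the Rieske mutant cell line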;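 also: z relative to plate mean and SD of compound and empty wells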); conditions: low glucose
[9] = galactose survival enhancers in mitochondrial complex I cybrids – cell-based, galactose medium, ATP luminescence, primary screen (AID 1645843;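 active = z-score of at least 1.8 in each of two replicates, scored against plate mean and spread of sample wells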;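 also: positive z means more ATP and so rescue of galactose-driven cybrid death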); conditions: complex I mutant cybrid cells, 72 h, stronger effect = higher value
[10] = viability loss in pontine glioma line – cell-based, JHH-DIPG-1, MIPE4.0, CellTiter-Glo, qHTS, dose response (AID 1347062; cut-off not given, nearly all actives have AC50 up to about 27 µM;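 as to AC50: cells exposed to compound for two days before readout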); conditions: JHH-DIPG-1 viability, CellTiter-Glo ATP luminescence
[11] = viability loss in pontine glioma line – cell-based, SU-DIPG-IV, MIPE4.0, CellTiter-Glo, qHTS, dose response (AID 1347063; cut-off not given, nearly all actives have AC50 up to about 30 µM;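 also: compound exposure lasted 48 hours before the viability readout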); conditions: CellTiter-Glo ATP luminescence
[12] = viability loss in pontine glioma line – cell-based, SU-DIPG-XXV, MIPE5.0, CellTiter-Glo, qHTS, dose response (AID 1347065; cut-off not given, nearly all actives have AC50 up to about 26 µM;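 also: cells exposed to compound for 48 hours before ATP readout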); conditions: CellTiter-Glo ATP luminescence
[13] = growth inhibition of DIPG cells – cell-based, MIPE4.0 library, CellTiter-Glo luminescence, qHTS (AID 1347066; cut-off not given, nearly all actives have AC50 up to about 30 µM;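 also: cells exposed to compound for 48 hours before readout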); conditions: SU-DIPG-VI viability, CellTiter-Glo ATP luminescence
[14] = JHH-DIPG-1 glioma cell viability, MIPE5.0 library, CellTiter-Glo luminescence, qHTS (AID 1347067; cut-off not given, nearly all actives have AC50 up to about 26 µM;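 also: cells exposed to compound for 48 hours before readout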); conditions: JHH-DIPG-1 glioma viability, CellTiter-Glo ATP luminescence
[15] = growth inhibition of DIPG cells – cell-based, MIPE5.0 library, qHTS (AID 1347068; cut-off not given, nearly all actives have IC50 up to about 30 µM); conditions: SU-DIPG-XXV viability
[16] = viability loss in pontine glioma line – cell-based, SU-DIPG-XVII, MIPE5.0, CellTiter-Glo, qHTS, dose response (AID 1347060; cut-off not given, nearly all actives have AC50 up to about 26 µM); conditions: CellTiter-Glo ATP luminescence
[17] = viability loss in pontine glioma line – cell-based, SU-DIPG-XIII, MIPE4.0, CellTiter-Glo, qHTS, dose response (AID 1347061; cut-off not given, nearly all actives have AC50 up to about 37 µM;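 also: cells exposed to compound for 48 hours before readout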); conditions: CellTiter-Glo ATP luminescence
[18] = compounds altering HSF1 focus formation in cells – imaging, Selleck Cancer Library (AID 1347162; in the data active = plate-normalised HSF1 focus index below about 0.46); conditions: human cells, HSF1 nuclear foci imaging, at 10 µM; SSMD: measured here: HSF1 foci SSMD mean; cell count: measured here: cell number; plate-normalised HSF1 focus index: stronger effect = lower value
[19] = drug combination growth inhibition, ovarian cancer – cell-based, oncology-focused library, rucaparib conditional, profiling panel (AID 1508598); conditions: patient-derived ovarian cancer cells, CellTiter-Glo viability, 144 h, stronger effect = lower value
[20] = MELAS cybrid survival, CellTiter-Glo 48 h, stronger effect = higher value
[21] = Rieske KO mouse fibroblast survival, CellTiter-Glo 72 h

Chain of Cellular tumor antigen p53 (Homo sapiens) (P04637 whole entry, looked up): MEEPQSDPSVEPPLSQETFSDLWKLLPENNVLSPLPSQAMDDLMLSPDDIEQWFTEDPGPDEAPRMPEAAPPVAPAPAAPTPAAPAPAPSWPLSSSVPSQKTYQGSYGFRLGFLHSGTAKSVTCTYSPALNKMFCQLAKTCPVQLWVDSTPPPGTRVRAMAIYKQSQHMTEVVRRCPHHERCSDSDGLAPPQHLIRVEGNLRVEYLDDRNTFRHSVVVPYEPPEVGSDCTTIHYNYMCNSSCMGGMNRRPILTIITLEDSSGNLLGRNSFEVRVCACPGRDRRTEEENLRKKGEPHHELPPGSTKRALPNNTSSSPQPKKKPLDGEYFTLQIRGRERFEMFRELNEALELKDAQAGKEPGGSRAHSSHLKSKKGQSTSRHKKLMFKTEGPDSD

CN(C)c1cc2c(Nc3ccc4c(cnn4Cc4ccccc4)c3)ncnc2cn1
3.5: EGFP object count [5]
0.646: fold change ([7]; measured here: relative caspase fold change +Dox/-Dox)
-1.64: z-score [2]
2020: cell count ([7]; measured here: total cells without miR-34 induction)
130%: liver cell % of control [1]
3320: cell count ([7]; measured here: total cells with miR-34 induction, stronger effect = lower value)
inactive: parasite % of control [1] 78.7% | percent of negative control (+Dex) [2] 68% | z-score [3] 0.66 | z-score [4] -0.608 | EGFP/DsRed ratio [5] 0.0403 | fraction signal [6] -0.004 | fold change ([7]; stronger effect = lower value, cell number ratio, induced over uninduced) 1.64 | z-score [8, 20] -0.0495 | z-score [9] -0.71
-0.233: z-score [8, 21]

Cn1cc(C2=C(c3c4n(c5ccccc35)CCC(CN)C4)C(=O)NC2=O)c2ccccc21 (centres undefined)
84.3%: liver cell % of control [1]
inactive: parasite % of control [1] 50.7% | percent of negative control (+Dex) [2] 89.5% | EGFP/DsRed ratio [5] 0.0193 | fraction signal [6] -0.001 | outcome [12] | outcome [14] | outcome [15]
2: EGFP object count [5]
active: AC50 [10] 13.2 µM | AC50 [11] 18.7 µM | AC50 [13] 23.5 µM
-0.37: z-score [2]

FC(F)(F)c1ccc(-c2nn3ncccc3c2-c2ccnc(Nc3ccc4c(c3)OCCO4)n2)cc1
inactive: parasite % of control [1] 77.8% | percent of negative control (+Dex) [2] 110% | z-score [3] -0.48 | z-score [4] 0.358 | EGFP/DsRed ratio [5] 0.479 | fraction signal [6] 0.001 | z-score [8, 20] 0.512
5: EGFP object count [5]
0.735: z-score [2]
105%: liver cell % of control [1]
0.23: z-score [8, 21]

NC(=O)c1ccc(-c2nc(-c3ccc4c(c3)OCO4)c(-c3ccccn3)[nH]2)cc1
7590: cell count [18]
active: viability ([19]; at 0.00488 µM, OCI-P5x cells, without rucaparib) 99.5% | viability ([19]; at 0.0781 µM, OCI-P5x cells, without rucaparib) 94.4% | viability ([19]; at 1.25 µM, OCI-P5x cells, without rucaparib) 92.1% | viability ([19]; at 5 µM, OCI-P5x cells, without rucaparib) 93.9%
0.986: SSMD [18]
inactive: parasite % of control [1] 99.9% | percent of negative control (+Dex) [2] 92% | z-score [3] -0.47 | z-score [4] 5.36 | EGFP/DsRed ratio [5] 0.161 | fraction signal [6] -0.007 | outcome [16] | outcome [17] | outcome [10] | outcome [11] | outcome [12] | outcome [13] | outcome [15] | plate-normalised HSF1 focus index [18] 1.06 | z-score [8, 20] -0.87 and -0.497 | viability ([19]; at 0.000305 µM, OCI-C5x cells, with rucaparib 10 µM, 100% = cells with rucaparib alone) 134% | viability ([19]; at 0.000305 µM, OCI-C5x cells, without rucaparib) 138% | viability ([19]; at 0.000305 µM, OCI-P5x cells, with rucaparib 20 µM, 100% = cells with rucaparib alone) 116% | viability ([19]; at 0.000305 µM, OCI-P5x cells, without rucaparib) 105% | viability ([19]; at 0.00122 µM, OCI-C5x cells, with rucaparib 10 µM, 100% = cells with rucaparib alone) 135% | viability ([19]; at 0.00122 µM, OCI-C5x cells, without rucaparib) 143% | viability ([19]; at 0.00122 µM, OCI-P5x cells, with rucaparib 20 µM, 100% = cells with rucaparib alone) 110% | viability ([19]; at 0.00122 µM, OCI-P5x cells, without rucaparib) 103% | viability ([19]; at 0.00488 µM, OCI-C5x cells, with rucaparib 10 µM, 100% = cells with rucaparib alone) 139% | viability ([19]; at 0.00488 µM, OCI-C5x cells, without rucaparib) 135% | viability ([19]; at 0.00488 µM, OCI-P5x cells, with rucaparib 20 µM, 100% = cells with rucaparib alone) 108% | viability ([19]; at 0.0195 µM, OCI-C5x cells, with rucaparib 10 µM, 100% = cells with rucaparib alone) 136% | viability ([19]; at 0.0195 µM, OCI-C5x cells, without rucaparib) 143% | viability ([19]; at 0.0195 µM, OCI-P5x cells, with rucaparib 20 µM, 100% = cells with rucaparib alone) 112% | viability ([19]; at 0.0195 µM, OCI-P5x cells, without rucaparib) 101% | viability ([19]; at 0.0781 µM, OCI-C5x cells, with rucaparib 10 µM, 100% = cells with rucaparib alone) 130% | viability ([19]; at 0.0781 µM, OCI-C5x cells, without rucaparib) 147% | viability ([19]; at 0.0781 µM, OCI-P5x cells, with rucaparib 20 µM, 100% = cells with rucaparib alone) 106% | viability ([19]; at 0.313 µM, OCI-C5x cells, with rucaparib 10 µM, 100% = cells with rucaparib alone) 130% | viability ([19]; at 0.313 µM, OCI-C5x cells, without rucaparib) 146% | viability ([19]; at 0.313 µM, OCI-P5x cells, with rucaparib 20 µM, 100% = cells with rucaparib alone) 105% | viability ([19]; at 0.313 µM, OCI-P5x cells, without rucaparib) 102% | viability ([19]; at 1.25 µM, OCI-C5x cells, with rucaparib 10 µM, 100% = cells with rucaparib alone) 146% | viability ([19]; at 1.25 µM, OCI-C5x cells, without rucaparib) 153% | viability ([19]; at 1.25 µM, OCI-P5x cells, with rucaparib 20 µM, 100% = cells with rucaparib alone) 114% | viability ([19]; at 5 µM, OCI-C5x cells, with rucaparib 10 µM, 100% = cells with rucaparib alone) 198% | viability ([19]; at 5 µM, OCI-C5x cells, without rucaparib) 187% | viability ([19]; at 5 µM, OCI-P5x cells, with rucaparib 20 µM, 100% = cells with rucaparib alone) 102% | z-score [9] -0.03
-0.512 and 0.389: z-score [8, 21]
92.1%: liver cell % of control [1]
0.215: z-score [2]
5.5: EGFP object count [5]
